PubChem BioAssay AID504905 (The Scripps Research Institute Molecular Screening Center, 2011)
Some of the results follow. Active and inactive are the calls of the source. No stated cut-off is given here; in the data, active means activation above about 17%; inactive means the rest.

Each compound was assayed against 5-hydroxytryptamine receptor 5A (Homo sapiens) (UniProt P47898) (assay: HTR5A agonists in cells, counter-screen for OPRM1-OPRD1 heterodimer agonist project, cell-based, luminescence (AID 504905;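 further: 0% = vehicle-treated cells and 100% = reference agonist response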)). Conditions: HTR5A agonist counterscreen, at 9.3 µM, stronger effect = higher value.
Sequence of 5-hydroxytryptamine receptor 5A (Homo sapiens) (P47898 whole entry, looked up): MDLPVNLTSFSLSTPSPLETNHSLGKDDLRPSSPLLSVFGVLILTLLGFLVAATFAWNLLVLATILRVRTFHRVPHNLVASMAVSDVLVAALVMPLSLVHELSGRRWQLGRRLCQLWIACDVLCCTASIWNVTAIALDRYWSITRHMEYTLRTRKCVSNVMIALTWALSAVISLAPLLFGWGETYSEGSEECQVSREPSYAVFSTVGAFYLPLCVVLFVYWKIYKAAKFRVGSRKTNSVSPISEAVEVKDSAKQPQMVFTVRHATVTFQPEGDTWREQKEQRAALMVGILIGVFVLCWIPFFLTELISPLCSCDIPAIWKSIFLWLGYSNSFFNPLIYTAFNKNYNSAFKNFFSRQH

Question: For `Cc1ccc(Nc2ccccc2N)cc1`, which activation is on record?
Answer: 0.79% (inactive)

Question: With `Clc1ccc(COn2c(-c3ccc(Cl)cc3Cl)nc3ncccc32)cc1` as the compound, how does the activation read?
Answer: 0.23% (inactive)

Question: For `COc1ccc(-n2nnnc2-c2nc3ccccc3s2)cc1`, which activation is on record?
Answer: 4.69% (inactive)

Question: For `O=C(NCc1cn2ccsc2n1)Nc1ccc(Cl)cc1`, which activation is on record?
Answer: -5.53% (inactive)

Question: For `Cc1ccc(OCC(=O)Nc2ccc(NC(=O)c3cccs3)cc2)c(C)c1`, which activation is on record?
Answer: 8.16% (inactive)

Question: For `CC(c1cccnc1)N(CCN(C)C)C(=O)Nc1ccc(Cl)c(Cl)c1` (stereo unspecified), which activation is on record?
Answer: -6.75% (inactive)

Question: For `COc1cc(/C=N/NC(=O)Nc2ccccc2)ccc1OCCOc1ccccc1C`, which activation is on record?
Answer: 10.4% (inactive)

Question: How did the activation turn out when `COc1cc(C(=O)OC(C)C(=O)NCC2CCCCC2)cc(NC(=O)c2ccco2)c1OC` (stereo unspecified) was run?
Answer: -2.12% (inactive)

Question: For `CN(C)C(CNC(=O)c1cc2ccccc2o1)c1ccccc1` (stereo unspecified), which activation is on record?
Answer: 46.9% (active)

Question: How did the activation turn out when `CCCC(=O)NC(C)C(c1cccs1)N1CCN(c2ccccc2)CC1` (stereo unspecified) was run?
Answer: -1.26% (inactive)

Question: `Cc1ccc(O)c(NC(=S)NC(=O)COc2ccc(Br)cc2)c1` was tested. Which activation did it give?
Answer: 0.97% (inactive)

Question: How did the activation turn out when `COc1ccc(C(CNCC(=O)Nc2ccccc2F)N(C)C)cc1` (stereo unspecified) was run?
Answer: 5.09% (inactive)

Question: Which activation does the source give for `CCc1ccc(C(CNc2nc(C(F)(F)F)nc3ccccc23)N(C)C)cc1` (stereo unspecified) here?
Answer: -2.05% (inactive)

Question: For `CN1CCN(c2ccc([N+](=O)[O-])c(Sc3nc4ccccc4[nH]3)c2)CC1`, which activation is on record?
Answer: -0.05% (inactive)

Question: `COc1ccc(SC[C@H](Cc2ccccc2)N2CCN(CCc3ccccc3)CCC2=O)cc1` was tested. Which activation did it give?
Answer: -1.8% (inactive)

Question: Which activation does the source give for `N#C/C(=C(/O)COC(=O)COc1ccc(Cl)cc1)c1nc2ccccc2[nH]1` here?
Answer: 9.3% (inactive)

Question: With `COc1ccc(C2Nc3ccccc3C(=O)N2c2ccc(F)cc2)cc1Cn1nnc2ccccc21` (stereo unspecified) as the compound, how does the activation read?
Answer: 2.9% (inactive)

Question: For `O=C(Nc1ccc(OC(F)(F)F)cc1)c1ccc2c(c1)no[n+]2[O-]`, which activation is on record?
Answer: 1.96% (inactive)

Question: `COC(=O)c1ccc(C23CC4(C2)[C@H](CN(Cc2cccnc2)[C@@H]4c2ccccc2)C3c2ccc(Cl)nc2)cc1` (stereo partly specified) was tested. Which activation did it give?
Answer: 5.91% (inactive)

Question: For `COc1ccccc1C(CNC(=O)c1ccc(C)c(S(=O)(=O)N2CCCCC2)c1)N(C)C` (stereo unspecified), which activation is on record?
Answer: 0.79% (inactive)

Question: For `Cc1ccc(S(=O)(=O)N(CC(=O)Nc2cccnc2)c2ccc(Br)cc2)cc1`, which activation is on record?
Answer: 0.5% (inactive)
